# Avidin fluor – avidin bead compound fluorescence profile. Avidin beads, compound fluorescence 488/530 nm, flow cytometry; active compounds read high. fluorescence (KMESF) at 10 µM. actives 0.38% (n = 220,000); in the data active = fluorescence above about 47
# RGS16-Gao HTS – modulates binding between human RGS16 and Galphao | O15492+P09471 | bead-based flow cytometry RGS16-Galphao binding, fluorescence; actives lie on both sides | binding response (% of control), % at 10 µM | actives 0.38% (n = 220,000) | AID 1441; call rule not given here;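 note: Galphao activated by GDP with aluminum fluoride before binding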
# RGS7-Gao – modulates binding of RGS7 to human Galphao | P09471 | Multiplexed bead flow cytometry; actives lie on both sides | actives 0.35% (n = 220,000) | binding response (% of control), % at 10 µM; in the data active = binding response below about 49% or above about 150%; inconclusive = no clear call, values can overlap the other calls; inactive = in between;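 note: fluorescent Galphao held in activated GDP-AlF4 state binding bead-coupled RGS7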
# Target sequence (P09471 whole entry, looked up): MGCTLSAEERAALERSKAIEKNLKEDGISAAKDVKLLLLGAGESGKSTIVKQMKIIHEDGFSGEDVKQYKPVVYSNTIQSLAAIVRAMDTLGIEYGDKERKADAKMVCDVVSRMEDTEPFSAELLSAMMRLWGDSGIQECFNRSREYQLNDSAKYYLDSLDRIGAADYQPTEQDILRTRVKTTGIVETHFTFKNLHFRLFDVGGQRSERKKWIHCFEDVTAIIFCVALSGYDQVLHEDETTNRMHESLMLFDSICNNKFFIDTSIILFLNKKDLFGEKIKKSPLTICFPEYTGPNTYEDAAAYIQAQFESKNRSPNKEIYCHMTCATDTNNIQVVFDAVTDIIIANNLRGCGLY
# RGS4-Gao reg – human RGS4-Galphao interaction regulation; P09471; actives 0.33% (n = 220,000); binding response (% of control), % at 10 µM; AID 1415; Multiplexed bead flow cytometry, RGS4-Galphao binding; actives lie on both sides; in the data active = binding response below about 49% or above about 150%; inactive = in between;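 note: fluorescent Galphao activated with aluminum fluoride binding bead-coupled RGS4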
# GSH fluor – GSH bead compound fluorescence profile. GSH beads flow cytometry, compound fluorescence 488/530 nm; active compounds read high. fluorescence (KMESF) at 10 µM. actives 0.25% (n = 190,000). AID 1776; in the data active = fluorescence above about 89;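 note: glutathione beads carrying GST-tagged Bcl family fusion proteins plus one bare bead set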
# RGS8-Gao – human RGS8-Galphao interaction regulation; P09471; response (percent of control binding), % at 10 µM; multiplexed bead flow cytometry, RGS8-Galphao binding; actives lie on both sides; actives 0.34% (n = 220,000); in the data active = response below about 60% or above about 140%; inactive = in between;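 note: Galphao activated as the GDP aluminium fluoride complex binding bead-coupled RGS8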
# Hits are given with their value; i = inactive; ? = inconclusive; nt = no result shown; + = active, no number; [ ] = another dose, or the depositor's remark. Only some compounds are listed: those with a hit (about 1.2% of all), similar ones and a draw of the others.
SMILES,Avidin fluor,RGS16-Gao HTS,RGS7-Gao,RGS4-Gao reg,GSH fluor,RGS8-Gao
N#C/C(=C/c1ccc(N2CCCCC2)o1)C(=O)Nc1ccc(Cl)cc1,56,i,i,i,i,i
O=C(Nc1ccc2c(c1)OCCO2)c1cccnc1,i,i,i,i,i,i
CCOCCCNC(=O)CSc1ccccc1,51,i,i,i,i,i
CCOC(=O)c1c(C)[nH]c(C(=O)Cn2nnc(-c3ccccc3)n2)c1C,i,i,i,i,265,i
OC12CCCCC1C(c1ccc3c(c1)OCO3)N(Cc1ccc(F)cc1)CC2 (stereo not drawn),i,i,i,i,i,i
Cn1c(CNC(=O)c2ccco2)nnc1SCC(=O)c1ccccc1,i,i,i,i,i,i
Cc1cc(C(=O)OCC(=O)c2ccc(Br)s2)c(C)o1,i,i,i,i,269,i
CC(=O)OCC(=O)Nc1ccc([N+](=O)[O-])cc1Cl,i,i,i,i,i,i
CC(=O)N1CCC(C(=O)Nc2ccccc2)(N(Cc2ccccc2)C(=O)c2cccnc2)CC1,i,i,i,i,267,i
N#Cc1cc(-c2ccc(Cl)cc2)cnc1Sc1ccccc1,i,1.3,14.8,21.1,i,12.2
CC(=O)Nc1c(O)nc(SC/C=C/CSc2nc(O)c(NC(C)=O)c(=O)[nH]2)[nH]c1=O,i,i,?,i,i,i
COc1ccc(N(CC(=O)NC2CCCCC2)C(=O)CCCC(=O)Nc2ccccn2)c(OC)c1,84,i,i,i,i,i
Cn1c(Cn2c(=O)sc3ccccc32)nnc1SCC(=O)NCc1ccccc1,i,i,i,i,i,i
CCc1ccc(C(=O)COC(=O)CNC(=O)c2cccs2)cc1,78,i,i,i,i,i
O=C1Nc2ncccc2OC1CCCl (stereo not drawn),i,i,i,i,258,i
CCn1cc(C(=O)Nc2ccc3c(c2)OCCO3)c2cc(OC)c(OC)cc2c1=O,i,i,i,i,i,i
CN(C)C(=O)COC(=O)[C@H](Cc1ccccc1)NC(=O)c1ccco1,53,i,i,i,i,i
CCN=C1S/C(=C\c2ccc(OC)c(OCC)c2)C(=O)N1CC,i,i,i,i,106,i
CCCCOc1ccc(Cc2cnc(N)nc2N)cc1,i,i,?,i,nt,i
CC(=O)OCC(=O)Nc1ccc(Cl)cc1Cl,i,i,i,i,231,i
COC(=O)c1cc(OC)c(OC)c(OC)c1N,i,i,i,i,259,i
NCCSc1c(-c2ccccc2)[nH]c2ccccc12,i,-3.3,-8.4,5.5,i,12.5
CNC(=O)CC12CC3CC(CC(C3)C1)C2,i,i,i,i,261,i
COc1ccc(Cc2noc(COc3ccc(Cl)cc3)n2)cc1,i,i,i,i,92,i
CCCCc1c(C)nc2ccc(C(=O)OCC)cc2c1Cl,i,i,i,i,i,i
SMILES,Avidin fluor,RGS16-Gao HTS,RGS7-Gao,RGS4-Gao reg,GSH fluor,RGS8-Gao
CCOC(=O)C1=C(C)OC(N)=C(C(=O)OCC)C1c1ccncc1 (stereo not drawn),i,i,i,i,244,i
COc1ccc(C2Oc3ccccc3N2C(C)=O)cc1 (stereo not drawn),i,i,i,i,i,i
CCCCCNCc1ccc(Br)cc1,i,i,i,i,i,i
Cc1ccc(-c2nnc(Nc3ccc(CC(N)=O)cc3)c3ccccc23)cc1S(=O)(=O)NCC1CCCO1 (stereo not drawn),i,i,?,i,nt,i
CC(=O)c1ccc(N=Nc2ccc(N)cc2)cc1,i,i,?,i,nt,i
Cc1cc(OCC(=O)OCC(=O)Nc2cc(C(F)(F)F)ccc2N2CCOCC2)ccc1Cl,i,i,i,i,i,i
O=C(NCCc1ccccc1)c1ccco1,i,i,i,i,i,i
NC(=O)c1ccc(NC(=O)CCCc2nc(-c3ccccc3Cl)no2)cc1,i,i,i,i,i,i
CCN(CC)c1ccc2cc(-c3nc(-c4ccc(OC)cc4)cs3)c(=O)oc2c1,636,923[activator],+[activator],808[activator],445,177[activator]
CCc1cccc(CC)c1NC(=O)COC(=O)C1(c2ccc(Cl)cc2)CCCC1,i,i,i,i,i,i
O=C(CSc1nnc(-c2cc(-c3cccs3)nc3ccccc23)o1)NC1CCCCC1,i,i,i,i,i,i
CC1CCCCN1CCNC(=O)C1CCN(S(=O)(=O)c2cccc3cccnc23)CC1 (stereo not drawn),i,i,i,i,i,i
CC(C)C(=O)Nc1nnc(SCC(=O)NCc2ccc3c(c2)OCO3)s1,i,i,i,i,i,i

# Screens deposited in PubChem BioAssay by NMMLSC.
